Data on 40 molecules can be found in the supplement of paper PMC6522484.

± gives the standard deviation of the averaged measurements.

In the first test the test system is DLD1. As to the kind of experiment: cell viability (CellTiter-Glo) relative to plate median (fraction of plate median); higher = more viable cells. The note with it: 5 µM; treatment time 24 h; reporter: 7TFP. In short, it runs like this: (§1)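 Colorectal cancer cell lines stably carrying lentiviral TCF/Wnt firefly luciferase reporters (7TFP or TCF4/Wnt) were plated in 384-well plates and, 24 h later, given library compounds at a final 5 µM for 24 h. Firefly luciferase or CellTiterGlo luminescence was read on parallel plates with a Tecan F500 reader. Each well's signal was normalised to the plate median in webcellHTS2 (additive, without log transformation). Values are the mean of two independent replicates.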
(In general: Cellular ATP, detected with luciferase, serves as a proxy for viable cell number.)
Molecule `Cc1ccccc1N1C(=O)c2cc(S(N)(=O)=O)c(Cl)cc2NC1C` (stereo not given) came in with a cell viability of 1.06 ± 0.078.
Take `COc1ccc(-c2coc3cc(O)cc(O)c3c2=O)cc1`: the cell viability is 1.01 ± 0.065.
Consider `COc1ccc([C@H]2Oc3cc(OC)cc(OC)c3C[C@H]2O)cc1`, for which the cell viability was found to be 1 ± 0.029.
On the same count and under the same terms, the value for `Cc1onc(-c2ccccc2)c1-c1ccc(S(N)(=O)=O)cc1` was 0.844 ± 0.058; that for `Cc1nnc(NS(=O)(=O)c2ccc(N)cc2)s1` was 1.01 ± 0.016.
Still for that read-out and setting: next, `Nc1c2c(nc3ccccc13)CCCC2O` (stereo not given): 1.01 ± 0.018; `CN(C)CCCO[C@@H]1[C@H]2OC(C)(C)O[C@H]2O[C@@H]1[C@H](O)CO`: 1.04 ± 0.06; `C=C1CC[C@H](O)C/C1=C/C=C1\CCC[C@]2(C)[C@@H]([C@H](C)/C=C/[C@H](C)C(C)C)CC[C@@H]12`: 0.982 ± 0.054.
Molecule `CC(=O)O[C@H]1C[C@@H](OC(C)=O)C(C)(C)C2C[C@@H](O)[C@]3(C)C(CC[C@@]4(C)[C@H](c5ccoc5)OC(=O)[C@H]5O[C@]543)[C@]21C` (stereo not given in full) gave a cell viability of 1.04 ± 0.042.
On the same count and under the same terms, next, `COc1cc2cc3c4cc(OC)c(OC)cc4cc[n+]3c(C)c2cc1OC`: 1 ± 0.067; `CC1=C(C/C=C(\C)CCC[C@H](C)CCC[C@H](C)CCCC(C)C)C(=O)c2ccccc2C1=O`: 0.9945 ± 0.00071; `CC(C)Oc1ccc2c(=O)c(-c3ccccc3)coc2c1`: 0.972 ± 0.013.
The same measure, in the same setting: next, `O=C(Oc1cc(OC(=O)c2ccccc2)c2c(c1)O[C@H](c1ccc(OC(=O)c3ccccc3)c(OC(=O)c3ccccc3)c1)[C@@H](OC(=O)c1ccccc1)C2)c1ccccc1`: 1.04 ± 0.059; `COc1cccc(OC)c1C(=O)N[C@@H]1C(=O)N2[C@@H]1SC(C)(C)[C@@H]2C(=O)O`: 1.05 ± 0.071.
On the same count and under the same terms, the value for `CC(CN1c2ccccc2Sc2ccccc21)N(C)C` (stereo not given) was 1.09 ± 0.05; that for `OC[C@@H](O)[C@@H](O[C@@H]1O[C@H](CO)[C@@H](O)[C@H](O)[C@H]1O)[C@H](O)[C@@H](O)CO` was 0.959 ± 0.058.
Molecule `CC(C)=CCC/C(C)=C\CO` returned a cell viability of 0.992 ± 0.082.
Same read-out and setting: next, `c1ccc(-c2ccc(C(c3ccccc3)n3ccnc3)cc2)cc1` (stereo not given): 1.03 ± 0.035; `O=C(O)c1c[nH]c2ccccc12` [Indole-3-carboxylic acid]: 0.977 ± 0.011.
The same measure, in the same setting: the value for `C[C@H]1[C@H]2CC[C@H]3[C@@H]4CC=C5C[C@@H](N(C)C)CC[C@]5(C)[C@H]4CC[C@]23CN1C` was 0.896 ± 0.0042.
Same read-out and setting: next, `C=CC[S+]([O-])C[C@H](N)C(=O)O` (stereo not given in full): 0.984 ± 0.018; `C/C1=C2/[N-][C@H]([C@H](CC(N)=O)[C@@]2(C)CCC(=O)NC[C@@H](C)OP(=O)([O-])O[C@H]2[C@@H](O)[C@@H](n3cnc4cc(C)c(C)cc43)O[C@@H]2CO)[C@]2(C)N=C(/C(C)=C3N=C(/C=C4N=C1[C@@H](CCC(N)=O)C\4(C)C)[C@@H](CCC(N)=O)[C@]\3(C)CC(N)=O)[C@@H](CCC(N)=O)[C@]2(C)CC(N)=O.[CH2-][C@H]1O[C@H](n2cnc3c(N)ncnc32)[C@@H](O)[C@H]1O.[Co+3]`: 0.933 ± 0.021.
As to `C[C@@]12C[C@@]3(O)O[C@@H](O1)[C@]1(COC(=O)c4ccccc4)[C@H]3C[C@@]12O[C@@H]1O[C@H](CO)[C@@H](O)[C@H](O)[C@H]1O`, the cell viability came out at 1.06 ± 0.014.
The same measure, in the same setting: the value for `CCC(=O)C(CC)C(O)C(C)CC(C)C1OC(=O)CC2(O)CC=C(C)C(O2)/C(C)=C/CCCC(OC2CC(OC(N)=O)C(O)C(C)O2)/C=C\C(C)C(O)C1C` (stereo not given) was 1.08 ± 0.16.
`C[C@H]1C(=O)CC[C@@H]2[C@]1(C)CC[C@H]1[C@@]2(C)CC[C@@]2(C)[C@@H]3CC(C)(C)CC[C@]3(C)CC[C@]12C`: the cell viability was found to be 1.04 ± 0.014.
Same read-out and setting: next, `Nc1ccc(S(N)(=O)=O)cc1`: 1.04 ± 0.081; `COc1c2occc2c(OC)c2c(=O)cc(C)oc12`: 0.99 ± 0.057; `Cc1cc(=O)[nH]c(=S)[nH]1`: 1.07 ± 0.05.
On the same count and under the same terms, the value for `COc1cc(O)cc(OC)c1OC` was 1.01 ± 0.019.
Same read-out and setting: the value for `Oc1cc(O)c2c(c1)O[C@H](c1ccc(O)c(O)c1)[C@@H](O)C2` was 1.03 ± 0.014; that for `COc1ccc(CCC(=O)c2c(O)cc(O[C@@H]3O[C@H](CO)[C@@H](O)[C@H](O)[C@H]3O[C@@H]3O[C@@H](C)[C@H](O)[C@@H](O)[C@H]3O)cc2O)cc1O` was 0.96 ± 0.085.
For the molecule `CCCCCC(=O)O[C@]1(C(C)=O)CC[C@H]2[C@@H]3CCC4=CC(=O)CC[C@]4(C)[C@H]3CC[C@@]21C`, the cell viability worked out at 0.993 ± 0.0099.
On the same count and under the same terms, next, `CNS(=O)(=O)c1ccc(NC(=O)c2ccccc2C(=O)O)cc1`: 1.03 ± 0.098; `C[C@H]1COC2=C1C(=O)C(=O)c1c2ccc2c1CCCC2(C)C`: 1.15 ± 0.2.
On the same count and under the same terms, next, `Cc1ccc2c(Cl)cc(Cl)c(O)c2n1`: 1.01 ± 0.021; `O=C(O)CCCCCCCC(=O)O`: 1.01 ± 0.014.
`COc1ccc(C(C)=O)c(O)c1` came in with a cell viability of 1 ± 0.037.
On the same count and under the same terms, the value for `CC(C)NCC(O)c1cc(O)cc(O)c1` (stereo not given) was 0.999 ± 0.03.
In turn, `COc1ccc(-c2coc3cc(O)ccc3c2=O)c(OC)c1O` registered a cell viability of 1.01 ± 0.021.
On the same count and under the same terms, next, `CCCCCCCCCCC[C@@H](C[C@@H]1OC(=O)[C@H]1CCCCCC)OC(=O)[C@H](CC(C)C)NC=O`: 0.83 ± 0.15.

The next test concerns HCT116. Described as above. The note with it: 5 µM; treatment time 24 h; reporter: TCF4/Wnt. In short, it runs like this: as §1
`Cc1ccccc1N1C(=O)c2cc(S(N)(=O)=O)c(Cl)cc2NC1C` (stereo not given) showed a cell viability of 1.02 ± 0.035.
`COc1ccc(-c2coc3cc(O)cc(O)c3c2=O)cc1`: the cell viability was 0.888 ± 0.016.
`COc1ccc([C@H]2Oc3cc(OC)cc(OC)c3C[C@H]2O)cc1` returned a cell viability of 0.941 ± 0.098.
The same measure, in the same setting: the value for `Cc1onc(-c2ccccc2)c1-c1ccc(S(N)(=O)=O)cc1` was 1.02 ± 0.03; that for `Cc1nnc(NS(=O)(=O)c2ccc(N)cc2)s1` was 1.04 ± 0.028.
On the same count and under the same terms, next, `Nc1c2c(nc3ccccc13)CCCC2O` (stereo not given): 1.12 ± 0.028; `CN(C)CCCO[C@@H]1[C@H]2OC(C)(C)O[C@H]2O[C@@H]1[C@H](O)CO`: 0.9935 ± 0.0064; `C=C1CC[C@H](O)C/C1=C/C=C1\CCC[C@]2(C)[C@@H]([C@H](C)/C=C/[C@H](C)C(C)C)CC[C@@H]12`: 0.995 ± 0.11.
On the same count and under the same terms, next, `CC(=O)O[C@H]1C[C@@H](OC(C)=O)C(C)(C)C2C[C@@H](O)[C@]3(C)C(CC[C@@]4(C)[C@H](c5ccoc5)OC(=O)[C@H]5O[C@]543)[C@]21C` (stereo not given in full): 1.06 ± 0.014; `COc1cc2cc3c4cc(OC)c(OC)cc4cc[n+]3c(C)c2cc1OC`: 0.959 ± 0.013; `CC1=C(C/C=C(\C)CCC[C@H](C)CCC[C@H](C)CCCC(C)C)C(=O)c2ccccc2C1=O`: 0.988 ± 0.06.
Turning to `CC(C)Oc1ccc2c(=O)c(-c3ccccc3)coc2c1`, the cell viability was 1.05 ± 0.083.
On the same count and under the same terms, next, `O=C(Oc1cc(OC(=O)c2ccccc2)c2c(c1)O[C@H](c1ccc(OC(=O)c3ccccc3)c(OC(=O)c3ccccc3)c1)[C@@H](OC(=O)c1ccccc1)C2)c1ccccc1`: 1.065 ± 0.0071.
Turning to `COc1cccc(OC)c1C(=O)N[C@@H]1C(=O)N2[C@@H]1SC(C)(C)[C@@H]2C(=O)O`, the cell viability came out at 1.17 ± 0.042.
On the same count and under the same terms, the value for `CC(CN1c2ccccc2Sc2ccccc21)N(C)C` (stereo not given) was 1.1 ± 0.064.
`OC[C@@H](O)[C@@H](O[C@@H]1O[C@H](CO)[C@@H](O)[C@H](O)[C@H]1O)[C@H](O)[C@@H](O)CO` gave a cell viability of 1.01 ± 0.058.
The same measure, in the same setting: the value for `CC(C)=CCC/C(C)=C\CO` was 1.02 ± 0.042; that for `c1ccc(-c2ccc(C(c3ccccc3)n3ccnc3)cc2)cc1` (stereo not given) was 1.01 ± 0.026.
With `O=C(O)c1c[nH]c2ccccc12` [Indole-3-carboxylic acid], the cell viability stood at 0.868 ± 0.083.
`C[C@H]1[C@H]2CC[C@H]3[C@@H]4CC=C5C[C@@H](N(C)C)CC[C@]5(C)[C@H]4CC[C@]23CN1C` came in with a cell viability of 0.783 ± 0.14.
On the same count and under the same terms, the value for `C=CC[S+]([O-])C[C@H](N)C(=O)O` (stereo not given in full) was 0.903 ± 0.079; that for `C/C1=C2/[N-][C@H]([C@H](CC(N)=O)[C@@]2(C)CCC(=O)NC[C@@H](C)OP(=O)([O-])O[C@H]2[C@@H](O)[C@@H](n3cnc4cc(C)c(C)cc43)O[C@@H]2CO)[C@]2(C)N=C(/C(C)=C3N=C(/C=C4N=C1[C@@H](CCC(N)=O)C\4(C)C)[C@@H](CCC(N)=O)[C@]\3(C)CC(N)=O)[C@@H](CCC(N)=O)[C@]2(C)CC(N)=O.[CH2-][C@H]1O[C@H](n2cnc3c(N)ncnc32)[C@@H](O)[C@H]1O.[Co+3]` was 0.964 ± 0.18; that for `C[C@@]12C[C@@]3(O)O[C@@H](O1)[C@]1(COC(=O)c4ccccc4)[C@H]3C[C@@]12O[C@@H]1O[C@H](CO)[C@@H](O)[C@H](O)[C@H]1O` was 0.887 ± 0.12.
The same measure, in the same setting: the value for `CCC(=O)C(CC)C(O)C(C)CC(C)C1OC(=O)CC2(O)CC=C(C)C(O2)/C(C)=C/CCCC(OC2CC(OC(N)=O)C(O)C(C)O2)/C=C\C(C)C(O)C1C` (stereo not given) was 1; that for `C[C@H]1C(=O)CC[C@@H]2[C@]1(C)CC[C@H]1[C@@]2(C)CC[C@@]2(C)[C@@H]3CC(C)(C)CC[C@]3(C)CC[C@]12C` was 0.983 ± 0.052.
Same read-out and setting: next, `Nc1ccc(S(N)(=O)=O)cc1`: 0.975 ± 0.031.
Molecule `COc1c2occc2c(OC)c2c(=O)cc(C)oc12` had a cell viability of 0.969 ± 0.14.
Still for that read-out and setting: the value for `Cc1cc(=O)[nH]c(=S)[nH]1` was 1.01 ± 0.072; that for `COc1cc(O)cc(OC)c1OC` was 1.01 ± 0.015; that for `Oc1cc(O)c2c(c1)O[C@H](c1ccc(O)c(O)c1)[C@@H](O)C2` was 1.03 ± 0.076.
Consider `COc1ccc(CCC(=O)c2c(O)cc(O[C@@H]3O[C@H](CO)[C@@H](O)[C@H](O)[C@H]3O[C@@H]3O[C@@H](C)[C@H](O)[C@@H](O)[C@H]3O)cc2O)cc1O`, for which the cell viability is 1.01 ± 0.024.
For `CCCCCC(=O)O[C@]1(C(C)=O)CC[C@H]2[C@@H]3CCC4=CC(=O)CC[C@]4(C)[C@H]3CC[C@@]21C`, the cell viability is 1.04 ± 0.057.
Molecule `CNS(=O)(=O)c1ccc(NC(=O)c2ccccc2C(=O)O)cc1` registered a cell viability of 1.04 ± 0.042.
As to `C[C@H]1COC2=C1C(=O)C(=O)c1c2ccc2c1CCCC2(C)C`, the cell viability amounted to 1.12 ± 0.042.
The same measure, in the same setting: the value for `Cc1ccc2c(Cl)cc(Cl)c(O)c2n1` was 1.01 ± 0.15; that for `O=C(O)CCCCCCCC(=O)O` was 1.11 ± 0.11; that for `COc1ccc(C(C)=O)c(O)c1` was 1.04 ± 0.09.
`CC(C)NCC(O)c1cc(O)cc(O)c1` (stereo not given) returned a cell viability of 0.954 ± 0.06.
Molecule `COc1ccc(-c2coc3cc(O)ccc3c2=O)c(OC)c1O` gave a cell viability of 1.03 ± 0.063.
Consider `CCCCCCCCCCC[C@@H](C[C@@H]1OC(=O)[C@H]1CCCCCC)OC(=O)[C@H](CC(C)C)NC=O`, for which the cell viability is 1.03 ± 0.12.
